The full ranking holds about 33,000 sequences; the median of “e-score” is about -0.038, and the highest 2% start at about 0.33. This is one part of a sample in which the highest values are shown more often than they occur.

In the experiment the target is T1, GST-Rok-C97-191 (Bacillus subtilis subsp. subtilis str. …, UniProt O34857 97-191).
T1 sequence: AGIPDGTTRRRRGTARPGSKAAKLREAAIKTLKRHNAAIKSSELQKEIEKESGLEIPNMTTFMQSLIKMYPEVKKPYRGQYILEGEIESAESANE
The experiment is described as follows: protein binding microarray; Rok is a gene silencer of Bacillus subtilis; high values mean tight binding. As to conditions: protein: recombinant; tags: GST (pTH5325, pDEST15-Magic modified); dsDNA, one strand shown. The method in brief:
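Every oligonucleotide joins a 25-mer constant primer to a 35-mer variable part drawn from a de Bruijn sequence of order 10, so each non-palindromic 8-mer appears at least 32 times and each palindromic 8-mer 16 times. The preference for every 8-mer is reported as a unitless, rank-based enrichment score (E-score). This score spans 0.5 for the most favored 8-mer to −0.5 for the most disfavored.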
As for CATGTACC, the binding signal is 0.227 E-score.

For the sequence TACTTCTA, the binding signal came to 0.374 E-score. The figure for GATATAGA is 0.244 E-score; for TCTAGTAA it is 0.265 E-score; for CTAGTATA it is 0.37 E-score. The figure for AGCCAATG is -0.162 E-score. Take GTCTACTA: the binding signal is 0.29 E-score. ATTTAAAA: the binding signal came to -0.0263 E-score. The figure for TATACATA is 0.401 E-score; for AGTAAATG it is 0.205 E-score; for ATATCTAG it is 0.284 E-score.

ACTACCAC: the binding signal amounted to 0.383 E-score.

Regarding CTTAATAC, the binding signal is 0.0879 E-score. For AATATTCG the value was 0.307 E-score.

On to GTCGTAAC, for which the binding signal was 0.0491 E-score. Turning to CAACCTAC, the binding signal is 0.263 E-score. The figure for AGTCCAAT is -0.0629 E-score; for GACAGCGA it is -0.193 E-score; for AAACCACC it is -0.1 E-score. For TATAGAAA the value was 0.397 E-score; for CACCGGTA, 0.0827 E-score; for CGCTAATA, 0.286 E-score. For CTATACAA the value was 0.3 E-score; for GTATAATA, 0.413 E-score. With AAACTAGG, the binding signal is 0.285 E-score.

As for GGTAAAGA, the binding signal is 0.177 E-score. The figure for GGATACTA is 0.167 E-score.

In the case of ATACTCTC, the binding signal came out at 0.0157 E-score.

Turning to CCCATTAC, the binding signal was -0.0975 E-score. The figure for ACCCGCAA is -0.0817 E-score. For GCTATCTA the value was 0.333 E-score; for GCTAACTA, 0.324 E-score. Regarding CAAGACTA, the binding signal was 0.186 E-score.

Take ACTAGCTA: the binding signal was found to be 0.397 E-score. For AACCAGCA the value was 0.0878 E-score; for GAAATTAC, 0.359 E-score. The figure for ACGAGCAG is -0.19 E-score; for ACGAATAG it is 0.0145 E-score.

As to GGCGGTAC, the binding signal turned out to be -0.0765 E-score. The figure for TAACGTTA is 0.339 E-score. For CCAAACTA the value was 0.376 E-score; for GCTAGTTA, 0.284 E-score. For GTACTGTA the value was 0.219 E-score.

For the sequence GAAACTTC, the binding signal was 0.204 E-score. For the sequence GATAGATA, the binding signal was 0.347 E-score.

With AATCGCCA, the binding signal worked out at -0.00284 E-score. The figure for ACTAGATG is 0.317 E-score; for CAGCTCCA it is -0.0439 E-score. For AAGGAGCG the value was -0.2 E-score; for AGTCAAAG, -0.141 E-score; for AATGTAAG, 0.112 E-score. Take GATAAGTA: the binding signal stood at 0.238 E-score. For CACTATTA the value was 0.202 E-score; for GATGTAAA, 0.164 E-score; for AGTAAATA, 0.425 E-score. The figure for AAAGTAGG is 0.262 E-score; for ACTAAAAA it is 0.26 E-score. For the sequence ATAATAAG, the binding signal turned out to be 0.331 E-score. For CGACGACC the value was -0.148 E-score; for ATTCCGGG, -0.0619 E-score; for CGTGCACC, -0.199 E-score. As for CGTTATCC, the binding signal came to -0.0591 E-score. For ACGTGGCA the value was -0.0377 E-score; for AGATAGAT, 0.349 E-score; for GAGATAGA, 0.15 E-score.

As to CAAATGTA, the binding signal was 0.269 E-score.

Turning to GTAATGAA, the binding signal was -0.0192 E-score. Turning to AGCATAAA, the binding signal was determined as 0.179 E-score.

Turning to TTACATAA, the binding signal came to 0.288 E-score.

Turning to CAGTATTA, the binding signal is 0.188 E-score.

With GTCGGAAC, the binding signal turned out to be 0.0505 E-score. For ATAGAATG the value was 0.165 E-score; for GATAAATA, 0.323 E-score. The figure for GTAGTACA is 0.272 E-score; for ATGTATAA it is 0.364 E-score; for AATACTAC it is 0.383 E-score. The figure for AATTATAG is 0.303 E-score; for ATCTACTA it is 0.456 E-score.

Consider ATAGTTAA, for which the binding signal worked out at 0.327 E-score. Regarding AGAATTTC, the binding signal came to 0.255 E-score.

As to ACTATCGA, the binding signal is 0.348 E-score. For ATAGGTAG the value was 0.358 E-score; for CTGCCTTC, -0.104 E-score; for CGTTCCGA, -0.149 E-score. The figure for ACTATACG is 0.0223 E-score.

As to TAGTTTCA, the binding signal came to 0.361 E-score.

Consider ATACCTAG, for which the binding signal came to 0.253 E-score.

For the sequence AGTAATAC, the binding signal is 0.274 E-score. The figure for CATAGTTA is 0.275 E-score. For AGATACCG the value was 0.171 E-score; for ATACCACG, 0.0833 E-score; for CCTTTCTA, 0.108 E-score. As for ATATAAAT, the binding signal amounted to 0.419 E-score. For AAAAATGT the value was 0.129 E-score.

GTTATGTA: the binding signal amounted to 0.292 E-score. For GGATATAA the value was 0.3 E-score; for GATAGCGC, 0.191 E-score. As for GCTCGTCA, the binding signal worked out at -0.151 E-score. For GGAAAATA the value was 0.331 E-score.

Turning to ACTGACAT, the binding signal worked out at -0.113 E-score. The figure for GTCAAGTA is 0.157 E-score. The figure for AAGTGGTA is 0.385 E-score. Turning to ATGGACGC, the binding signal is -0.141 E-score. On to CTACCATA, for which the binding signal is 0.324 E-score. For ACATATTA the value was 0.304 E-score; for CAGTGTAC, 0.0867 E-score. Take GGAATATA: the binding signal was 0.377 E-score. For TACTAAAA the value was 0.421 E-score; for AACATCTA, 0.165 E-score; for CTTTTGTA, 0.241 E-score. The figure for GTACTAAC is 0.145 E-score; for CATGGAAC it is -0.0493 E-score; for AGTACGAG it is 0.125 E-score. On to CAGTAATC, for which the binding signal was -0.0737 E-score.

On to GTACTACA, for which the binding signal is 0.296 E-score.

GTAATACA: the binding signal came to 0.258 E-score. For GAGATATC, the binding signal was determined as 0.182 E-score. The figure for AGTAATCG is 0.0918 E-score. As to ATCCGTAA, the binding signal stood at -0.0485 E-score.

For GATCCAAC, the binding signal was determined as -0.164 E-score.

Take CACCTAAA: the binding signal is 0.0109 E-score.

With ATATATTG, the binding signal was found to be 0.419 E-score. As to CTAATGTA, the binding signal was 0.185 E-score. For AATATTCC the value was 0.106 E-score; for TATTTAAA, 0.186 E-score; for GCGGGAGA, -0.111 E-score.

For the sequence AGCTAGAT, the binding signal turned out to be 0.152 E-score. For AATAATAC the value was 0.335 E-score; for AGGCCTAG, 0.0496 E-score; for TGCCTGAA, -0.0885 E-score. For GCATGCTA the value was 0.0693 E-score; for CCCACTAG, 0.0169 E-score; for GACTTGGC, -0.0709 E-score.

With AGTACTTG, the binding signal was 0.296 E-score.

Regarding CATTTACA, the binding signal turned out to be 0.277 E-score.

Take CCTACTAC: the binding signal worked out at 0.343 E-score.

As for CTAATTAG, the binding signal was determined as 0.362 E-score.

Turning to AGACCTGG, the binding signal came out at -0.167 E-score. For CCACTCTC the value was -0.129 E-score. The figure for CCGTTGGA is -0.177 E-score; for CCCGAAAC it is -0.179 E-score. Consider ATTAGTAA, for which the binding signal is 0.303 E-score.

Turning to CAGGTCTC, the binding signal is -0.144 E-score.

Turning to ATTTTCCC, the binding signal is -0.00582 E-score. The figure for AATCTATC is 0.421 E-score; for CCCACTAC it is 0.0131 E-score. The figure for GAAAGTAC is 0.35 E-score. For ACTAGAAA the value was 0.4 E-score; for AGAGTAGG, -0.15 E-score. ACACCTGC: the binding signal came to -0.197 E-score. The figure for AAATATTG is 0.286 E-score. For AAAATCTA the value was 0.339 E-score. CGAGAAGA: the binding signal is -0.0403 E-score. On to TACTAGGA, for which the binding signal is 0.115 E-score.

Turning to ATATCTTA, the binding signal stood at 0.26 E-score. The figure for AAATTTAA is 0.299 E-score; for CAAATATA it is 0.346 E-score. The figure for AAAACCAA is 0.0758 E-score; for GATAAGCA it is 0.0731 E-score; for TTATATAA it is 0.384 E-score. For GAACTATC the value was 0.261 E-score; for ATATGTTA, 0.331 E-score; for CATATACC, 0.222 E-score. AGTTAAAT: the binding signal is 0.335 E-score. The figure for CCTAGTTA is 0.168 E-score; for TACAACTA it is 0.338 E-score. For ATTGGGGA, the binding signal stood at -0.0754 E-score. As for AGGTGAAG, the binding signal is -0.109 E-score. The figure for CAAGGTGA is -0.134 E-score; for ATAGTAAG it is 0.278 E-score; for ATGTACTC it is 0.178 E-score. The figure for CACTTATA is 0.281 E-score; for ACTAGAAC it is 0.255 E-score; for AGCACGGA it is 0.0231 E-score. Consider GCGTCCAA, for which the binding signal is -0.0249 E-score. For CACTATAA the value was 0.155 E-score.

Take CGATACAC: the binding signal is 0.155 E-score.

As to TAAGCATA, the binding signal is 0.00925 E-score. The figure for ACTAATTG is 0.189 E-score; for AAGTAAAG it is 0.104 E-score; for CGTACTAC it is 0.305 E-score. For CTTAGTTA, the binding signal was 0.189 E-score. For AAGAGTAG the value was 0.212 E-score; for AGTTCTAG, 0.236 E-score.

Turning to GACAACTA, the binding signal was 0.295 E-score.

For ATGTATTA, the binding signal turned out to be 0.301 E-score. The figure for AACGGACC is -0.186 E-score. The figure for TAGATAGA is 0.345 E-score; for ATAAGATA it is 0.372 E-score.

Consider CATATTGC, for which the binding signal is 0.0992 E-score. For ACAACGAG the value was -0.0859 E-score. For AGTAGATC the value was 0.323 E-score. With GTACCTAA, the binding signal worked out at 0.155 E-score. For ATAGTTGG the value was 0.00189 E-score. As to CGCTTTGA, the binding signal is -0.0415 E-score. For the sequence AGTAGAAT, the binding signal came to 0.422 E-score. For AGTACTGG the value was 0.0209 E-score. The figure for GCTTTCTA is 0.319 E-score; for ATAATTTC it is 0.36 E-score. Consider GAAAGATA, for which the binding signal was found to be 0.329 E-score. For ACTCCAAA the value was -0.0283 E-score; for AACTAAAG, -0.0536 E-score.

For TCGGTCAA, the binding signal was 0.044 E-score. For ATCTACTC the value was 0.206 E-score; for GAGTTCAC, 0.0331 E-score. The figure for AAACTGTT is -0.043 E-score. With GCATATAC, the binding signal is 0.18 E-score. The figure for AACACATG is 0.0194 E-score; for CAGTAACA it is 0.114 E-score. Regarding ACCCGTTG, the binding signal came to -0.159 E-score. For TACAACAA the value was 0.353 E-score; for CACTAGTG, -0.0787 E-score; for AACTAGAC, 0.193 E-score. Turning to GTAAGATA, the binding signal was 0.229 E-score. In the case of GACTATTA, the binding signal worked out at 0.165 E-score. For ATCGTTTG the value was -0.0549 E-score; for ACGCTAAG, 0.0377 E-score; for ACCAGTAT, 0.196 E-score. For AATAGTCA, the binding signal was found to be 0.186 E-score.

(Values after PMC6212790, “How bacterial xenogeneic silencer rok distinguishes foreign from self DNA in its resident genome”.)
